Sampled rows, rich in hits. Any-hit rate of the full collection: about 2.6%.
AmpC nodet inh = blocks E. coli AmpC beta-lactamase in absence of detergent | P00811 | AmpC nitrocefin hydrolysis, absorbance 480 nm, no detergent | hit rate 1.8% among 71,000 | Potency, µM (series often up to 28.7 µM)
Target sequence (P00811 whole entry, looked up): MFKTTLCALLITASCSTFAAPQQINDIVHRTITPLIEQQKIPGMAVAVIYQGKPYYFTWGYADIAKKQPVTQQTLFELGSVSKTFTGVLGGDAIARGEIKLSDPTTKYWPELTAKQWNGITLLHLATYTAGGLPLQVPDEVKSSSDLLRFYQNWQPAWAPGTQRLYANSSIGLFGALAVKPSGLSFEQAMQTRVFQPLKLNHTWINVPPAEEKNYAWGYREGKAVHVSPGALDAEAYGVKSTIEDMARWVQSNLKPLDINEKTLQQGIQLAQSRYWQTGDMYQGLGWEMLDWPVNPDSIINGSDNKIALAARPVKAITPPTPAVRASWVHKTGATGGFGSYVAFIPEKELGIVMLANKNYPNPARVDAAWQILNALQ
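AmpC, 20 mM phosphate pH 7.0; 15 min cpd preinc, RT; start with nitrocefin (800 uM stock); A480 kinetic read, 20 s intervals, 4 min. No-enzyme wells = negative control.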
AmpC inh det = blocks E. coli AmpC beta-lactamase in presence of detergent; AID 584; purified AmpC, nitrocefin hydrolysis with detergent; Potency, µM (doses to about 28.7 µM); hit rate 0.09% among 71,000; active means well fitted curve in the direction sought with a large enough effect; inconclusive means small, poorly fitted or top-dose-only effect
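E. coli AmpC (5.3 nM) in 20 mM phosphate pH 7.0 with 0.01% Triton X-100, preincubated 15 min RT with compound; nitrocefin (2 uL of 800 uM stock) hydrolysis followed by 480 nm absorbance every 20 s over 4 min.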
Prx2 Sm inh = inhibitors of Schistosoma mansoni peroxiredoxin 2; hit rate 0.07% among 65,000; Potency, µM; AID 448; S. mansoni Prx2 activity coupled to TGR/GSH (TGR is thioredoxin glutathione reductase), NADPH fluorescence loss, qHTS
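Purified S. mansoni TGR and Prx2 in pH 7.4 phosphate buffer with EDTA and Tween-20 were preincubated with compounds for 15 min. Further NADPH/GSH was added, then a 2.5 mM H2O2 aliquot initiated turnover, followed kinetically by NADPH fluorescence.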
Anthrax LT inh = blocks cellular internalization of anthrax lethal toxin; Cells, anthrax lethal toxin internalization, FRET ratio (460/530); Potency, µM (top dose mostly 40 µM), hits mostly inhibitors; hit rate 0.67% among 70,000; AID 912; further: nearly all actives have a fitted effect of over 50% in size
Numbers stand for hits; . = inactive; ? = inconclusive; / = no result shown; [ ] = another dose, or the depositor's remark. Unless noted, the call rests on the fitted dose curve.

SMILES	AmpC nodet inh	AmpC inh det	Prx2 Sm inh	Anthrax LT inh
O=C(c1ccccc1)N1CCN(Cc2ccccc2Br)CC1	.	.	.	.
Nc1nn(S(=O)(=O)c2cccc3nsnc23)cc1-c1ccc(Br)cc1	12.6µM[single pt active]	.	.	?
CSc1ccccc1NC(=O)c1ccncc1	.	.	.	.
CSc1nc(-c2ccco2)nn1C(=O)c1ccco1	2.51µM[single pt active]	.	.	.
Cc1ccc(-c2nn3c(C)nnc3s2)cc1NC(=O)COc1ccc(Cl)cc1	.	.	.	.
CCCCn1c(NCc2ccccc2O)nc2ccccc21	3.98µM[single pt active]	.	.	.
CCN1CCN(C(=O)N[C@H](C(=O)N[C@@H]2C(=O)N3[C@@H]2SC(C)(C)[C@@H]3C(=O)O)c2ccccc2)C(=O)C1=O	?	?	.	.[3.58 µM]
O=C(O)CCNc1ccccc1C(=O)O	.[5.75 µM]	.[5.75 µM]	.	.[8 µM]
CNCCCC1c2ccccc2C=Cc2ccccc21	.	.	.	.[3.58 µM]
COc1cccc(Cn2nnc(C(=O)Nc3cc(C)ccc3OC)c2N)c1	4µM[single pt active]	.	.	.
COc1cc(NS(=O)(=O)c2ccc(NC(=O)COc3ccccc3C)cc2)nc(OC)n1	12.6µM[single pt active]	.	.	.
O=C(CN1CCCCC1)Nc1ccc(S(=O)(=O)N2CCCCCC2)cc1	.	.	.	.
COc1ccc2c(c1O)-c1cccc3c1[C@H](C2)N(C)CC3	.	.	.	?
COc1ccc(C)cc1NC(=O)c1nnn(CCc2ccccc2)c1N	4µM[single pt active]	.	.	.
CCCCOC(=O)C1[C@H]2C(=O)N(CCc3ccccc3)C[C@]23C=C[C@H]1O3 (stereo not given in full)	.	.	.	.
CCOC(=O)c1c(NC(=O)c2noc3c2CCCC3)sc(C)c1C	.	.	.	.
CCC/C=C(\CCC)C(NS(=O)(=O)c1ccc(C(F)(F)F)cc1)c1ccccc1 (stereo not given)	.	.	.	.
CCN(CC)S(=O)(=O)c1ccc(NC(=O)Cn2c(=O)sc3ccccc32)cc1	?	.	.	.
CCCCn1c(NCCO)nc2ccccc21	3.16µM[single pt active]	.	.	.
CCOC(=O)C1CCN(CC(O)COc2ccc(C(C)=O)cc2)CC1 (stereo not given)	3.16µM[single pt active]	.	.	.
CCOC(=O)N1CCN(c2c(-c3ccc(C)c(C)c3)c(=O)c2=O)CC1	.	.	.	.
COc1ccc(OC)c(NC(=O)c2nnn(Cc3ccccc3C)c2N)c1	.	.	.	.
Cc1ccc2oc(-c3cccc(NC(=O)C4CCCO4)c3)nc2c1 (stereo not given)	.	.	.	.
COc1ccc(C2=NOC(C(=O)Nc3cc(C)nn3-c3ccccc3)C2)cc1OC (stereo not given)	4µM[single pt active]	.	.	.
COc1ccc(S(=O)(=O)c2c(N)n(Cc3ccco3)c3nc4ccccc4nc23)cc1	12.6µM	.	.	?
SMILES	AmpC nodet inh	AmpC inh det	Prx2 Sm inh	Anthrax LT inh
FC(F)(F)c1nc2ccc(SSc3ccc4nc(C(F)(F)F)[nH]c4c3)cc2[nH]1	.[5.75 µM]	.[5.75 µM]	.	.[8 µM]
COc1ccc2c(c1)Cc1cc(N=[N+]([O-])c3ccc4c(c3)Cc3cc(OC)ccc3-4)ccc1-2	.[5.75 µM]	.[5.75 µM]	.	.[8 µM]
N#CCCS(=O)(=O)c1nnnn1-c1ccccc1	.	.	?	10µM
Cc1cc(C(=O)CSC(=S)SC(C)(C)C)ccc1Cl	.[5.75 µM]	.[5.75 µM]	.	?
CN1c2cc3c(cc2N=C(c2ccc(C(=O)O)cc2)c2ccccc21)C(C)(C)CCC3(C)C	/	/	/	10µM
Cc1cc(C(C)(C)C)c(O)c(C(C)(C)C)c1	.	.	/	/
O=C(Cn1ncc2c(=O)oc3ccccc3c21)N1CCc2ccccc2C1	4µM[single pt active]	.	.	.
Cc1ccc(S(=O)(=O)CC(=O)Nc2ccc(S(=O)(=O)Nc3onc(C)c3C)cc2)cc1	.	.	.	.
O=C(CSc1nnc(Cc2cc(=O)[nH]c(=O)[nH]2)n1-c1ccccc1)N1CCCCC1	3.16µM[single pt active]	.	.	.
COCCCNC(=O)c1ccc(CS(=O)(=O)c2ccc(OC)cc2)o1	3.98µM[single pt active]	.	.	.
CCOC(=O)CNc1c(N2CCN(c3ccccn3)CC2)c(=O)c1=O	4µM[single pt active]	.	.	.
CCOC(=O)c1sc(NC(=O)c2noc3c2CCCC3)c(C(=O)OCC)c1C	3.98µM[single pt active]	.	.	.
O=c1cccc2n1C[C@H]1C[C@@H]2CN(CCO)C1	.	.	.	.
COc1ccc(Nc2nc(N3CCCC3)nc3ccccc23)c(OC)c1	.	.	.	12.6µM
CCN(CC)[C@@H](C)C(=O)N1c2ccccc2Sc2ccccc21	.	.	.	?
Cc1ccccc1CS(=O)(=O)c1nnc([C@H](CC(C)C)NC(=O)OC(C)(C)C)o1	10µM	7.9µM	.	?
O=C(O)[C@@H]1[C@H](C(=O)O)[C@]2(Cl)C(Cl)=C(Cl)[C@@]1(Cl)C2(Cl)Cl	.[5.75 µM]	.[5.75 µM]	.	.[8 µM]
CC(C)OC(=O)Nc1ccc(Oc2c(F)c(F)c(F)c(F)c2F)cc1	16µM[single pt active]	.	.	/
N[C@H](Cc1ccc(O)c(I)c1)C(=O)O	.	.	.	.
CC(=O)OC(C)(C)N=Nc1ccc(Br)cc1	.[5.75 µM]	.[5.75 µM]	.	.[8 µM]
CCCn1c(NCc2cc(C)ccc2O)nc2ccccc21	.	.	/	.
Cc1n[nH]c(C)c1S(=O)(=O)N(CC(=O)Nc1ccc2c(c1)OCCO2)c1ccc(C(C)C)cc1	.	.	.	16µM
Cc1cc(NS(=O)(=O)c2ccc(NC(=O)COc3ccccc3C(C)C)cc2)no1	3.98µM[single pt active]	.	.	.
COc1ccccc1CNc1ncnc2ccc(-c3ccccc3C#N)cc12	.	.	.	?
CC(=O)O[C@H]1CC[C@@]2(C)[C@@H](CC[C@@]3(C)[C@H]2C(=O)C=C2[C@H]4C[C@](C)(C(=O)OCCN5CCCCC5)CC[C@]4(C)CC[C@@]23C)C1(C)C	.	.	.	?
SMILES	AmpC nodet inh	AmpC inh det	Prx2 Sm inh	Anthrax LT inh
O=C(CC1Sc2ncnn2C1=O)Nc1ccc(Br)cc1 (stereo not given)	5.01µM	.	.	?
CC1(C)S[C@@H]2[C@H](NC(=O)[C@H](C(=O)O)c3ccsc3)C(=O)N2[C@H]1C(=O)O	4µM	5µM	.	.[3.58 µM]
Cc1ccc(-c2nnc(N3CCN(c4ccccn4)CC3)c3ccccc23)cc1	.	.	.	.
CCOC(=O)c1c(NC(=O)CN2CCN(c3ccccn3)CC2)sc2c1CCCC2	.	.	.	.
C[C@@]12CCC(=O)C=C1CC[C@H]1[C@@H]2[C@@H](O)C[C@]2(C)[C@@H]1CC[C@@]2(O)C(=O)COC(=O)C1CCCC1	.[5.75 µM]	.[5.75 µM]	.	.[8 µM]
CC1(C)S[C@@H]2[C@H](NC(=O)[C@@H](N)c3ccc(O)cc3)C(=O)N2[C@H]1C(=O)O	1.3µM	0.32µM	.	.[3.58 µM]
N#CSCSC#N	.	.	/	?
Cc1cc(C)nc(NS(=O)(=O)c2ccc(NC(=O)Cn3c(=O)oc4ccccc43)cc2)n1	3.98µM[single pt active]	.	.	.
Cc1ccc(-c2cn(S(=O)(=O)c3cccc4nsnc34)nc2N)cc1	.	.	.	.
Cc1cc(C(=O)N[C@H](c2ccccc2)[C@@]2(C)C[C@@H]2[C@@H](C)C(=O)Nc2ccc3ccccc3c2)n(C)n1	.	.	.	10µM
